Measured values reported in PubChem BioAssay (EPA / NIEHS).
Inconclusive results are not listed. Activity calls are given as the source filed them. How the source made its calls, unless noted: active means hit-call score of the fitted dose curve at least 0.9, where 1 is the maximum; inactive means score below 0.9.

Tests used:
[1] = read-out: sulfotransferase 2A1 (SULT2A1), SULT2A1 (gene 6822); test: LTEA_HepaRG_SULT2A1: Life Technologies and Expression Analysis (LTEA) Assay for sulfotransferase 2A1 (SULT2A1) using HepaRG (AID 2283531); conditions: mRNA level, 48 h; actives raise or lower the signal
How it was run: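 Gene-expression endpoint in a human liver cell line: SULT2A1 mRNA change after 48 h chemical treatment, curves fitted in both directions relative to 0.5% DMSO vehicle. Concentrations spanned eight half-log steps from 100 uM.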

[2] = read-out: Transforming Growth Factor (TGFA), TGFA (gene 7039); test: LTEA_HepaRG_TGFA: Life Technologies and Expression Analysis (LTEA) Assay for Transforming Growth Factor (TGFA) using HepaRG (AID 2283532); conditions: mRNA level, 48 h; actives raise or lower the signal
How it was run: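 HepaRG (human liver line), 48 h exposure, 8 conc. half-log down from 100 uM, 0.5% DMSO vehicle, duplicates; serum-free induction medium. TGFA mRNA by TaqMan qRT-PCR, ACTB/GAPDH/POLR2A normalization; gain/loss fit vs DMSO.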

[3] = read-out: Transforming Growth Factor (TGFB1), TGFB1 (gene 7040); test: LTEA_HepaRG_TGFB1: Life Technologies and Expression Analysis (LTEA) Assay for Transforming Growth Factor (TGFB1) Transporter using HepaRG (AID 2283533); conditions: mRNA level, 48 h; actives raise or lower the signal
How it was run: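 Eight-point concentration-response (max 100 uM, half-log) in HepaRG under serum-free induction conditions, 48 h. TGFB1 mRNA by qRT-PCR, housekeeping-normalized.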

TIMP1, TIMP1 (gene 7076) = test: LTEA_HepaRG_TIMP1: Life Technologies and Expression Analysis (LTEA) Assay for TIMP1 using HepaRG (AID 2283534); conditions: mRNA level, 48 h; actives raise or lower the signal
How it was run: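 TIMP1 induction or repression in HepaRG cells after 48 h chemical exposure (eight concentrations, highest 100 uM), assessed by normalized qRT-PCR with bidirectional fitting to DMSO controls.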

[4] = read-out: Thyroid Hormone Responsive (THRSP), THRSP (gene 7069); test: LTEA_HepaRG_THRSP: Life Technologies and Expression Analysis (LTEA) Assay for Thyroid Hormone Responsive (THRSP) using HepaRG (AID 2283536); conditions: mRNA level, 48 h; actives raise or lower the signal
How it was run: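 mRNA induction or loss relative to 0.5% DMSO vehicle was fitted bidirectionally across an eight-point curve whose highest exposure was 100 uM. Human HepaRG liver cells received chemicals in duplicate over 48 h before RNA extraction.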

[5] = read-out: Cellular tumor antigen p53 (Homo sapiens) (UniProt P04637); test: LTEA_HepaRG_TP53: Life Technologies and Expression Analysis (LTEA) Assay for Tumor Protein P53 (TP53) using HepaRG (AID 2283537); conditions: mRNA level, 48 h; actives raise or lower the signal
How it was run: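 Differentiated HepaRG cells in serum-free induction medium exposed 48 h in duplicate to 8 half-log concentrations, top 100 uM, 0.5% DMSO. TP53 mRNA by TaqMan qRT-PCR (Fluidigm), normalized to ACTB, GAPDH, POLR2A; fitted bidirectionally versus DMSO.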

[6] = read-out: UDP glucuronosyltransferase (UGT1A1), UGT1A1 (gene 54658); test: LTEA_HepaRG_UGT1A1: Life Technologies and Expression Analysis (LTEA) Assay for UDP glucuronosyltransferase (UGT1A1) using HepaRG (AID 2283538); conditions: mRNA level, 48 h; actives raise or lower the signal
How it was run: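 Differentiated human HepaRG cells in serum-free induction medium were exposed in duplicate for 48 h to eight half-log concentrations up to 100 uM in 0.5% DMSO. UGT1A1 mRNA was quantified by TaqMan qRT-PCR, normalized to ACTB, GAPDH and POLR2A, and fitted bidirectionally against DMSO.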

[7] = read-out: UDP glucuronosyltransferase (UGT1A6), UGT1A6 (gene 54578); test: LTEA_HepaRG_UGT1A6: Life Technologies and Expression Analysis (LTEA) Assay for UDP glucuronosyltransferase (UGT1A6) using HepaRG (AID 2283539); conditions: mRNA level, 48 h; actives raise or lower the signal
How it was run: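 Measures mRNA change in HepaRG hepatic cells exposed 48 h to chemicals (eight-point, maximum 100 uM, 0.5% DMSO vehicle) in serum-free induction medium. Expression normalized to endogenous controls; DMSO served as negative control and baseline.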

[8] = read-out: X-box binding protein 1 (XBP1), XBP1 (gene 7494); test: LTEA_HepaRG_XBP1: Life Technologies and Expression Analysis (LTEA) Assay for X-box binding protein 1 (XBP1) using HepaRG (AID 2283540); conditions: mRNA level, 48 h; actives raise or lower the signal
How it was run: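 Eight concentrations (half-log, highest 100 uM, 0.5% DMSO) tested in duplicate on HepaRG cells over 48 h in serum-free induction medium; qRT-PCR of XBP1 normalised to ACTB, GAPDH, POLR2A.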

[9] = LTEA_HepaRG_LDH_cytotoxicity: Cytotoxicity Assessment in the Life Technologies and Expression Analysis (LTEA) Assay (AID 2283563; active means hit-call score of the fitted dose curve at least 0.9, where 1 is the maximum;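 on AC50: LDH activity released into spent culture medium as a marker of cell death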)
How it was run: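 Spent-medium LDH after 48 h chemical exposure of HepaRG cells in serum-free induction medium; eight concentrations, half-log dilutions from 100 uM, duplicate wells, fitted upward relative to 0.5% DMSO.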

[10] = TOX21_p53_BLA_p2_viability: Viability Assessment in the Tox21 HCT-116 p53 Agonism Beta-lactamase Assay, Phase 2 (AID 2283591; active means hit-call score of the fitted dose curve at least 0.9, where 1 is the maximum;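 further: compound exposure lasted 16 h at 37 °C; actives lower the ATP signal meaning cytotoxicity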)
How it was run: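 Cytotoxicity readout: CellTiter-Glo ATP luminescence, 30 min at room temperature, after the beta-lactamase read. Cells were HCT116 exposed 16 h at 37C to compounds pin-transferred at 217-fold dilution from DMSO stocks.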

[11] = biological target: Cellular tumor antigen p53 (Homo sapiens) (UniProt P04637); test: TOX21_p53_BLA_p2_ratio: Tox21 HCT-116 p53 Agonism Beta-lactamase Assay, Ratio, Phase 2 (AID 2283592; active means hit-call score of the fitted dose curve at least 0.9, where 1 is the maximum)
Cellular tumor antigen p53 (Homo sapiens), sequence (P04637 whole entry, looked up): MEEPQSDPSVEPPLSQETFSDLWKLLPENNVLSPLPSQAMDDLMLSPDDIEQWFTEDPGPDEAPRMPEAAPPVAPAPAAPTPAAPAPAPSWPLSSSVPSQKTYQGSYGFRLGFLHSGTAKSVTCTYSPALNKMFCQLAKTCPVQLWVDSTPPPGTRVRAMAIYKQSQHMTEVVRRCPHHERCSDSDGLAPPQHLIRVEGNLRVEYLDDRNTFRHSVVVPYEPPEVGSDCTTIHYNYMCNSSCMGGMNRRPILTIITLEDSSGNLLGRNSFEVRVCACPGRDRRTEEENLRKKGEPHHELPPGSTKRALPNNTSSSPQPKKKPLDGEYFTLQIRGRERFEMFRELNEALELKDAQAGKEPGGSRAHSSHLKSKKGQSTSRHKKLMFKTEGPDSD
How it was run: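 Human colon HCT116 cells with an inducible p53 beta-lactamase reporter are exposed to test chemicals for 16 h at 37C. Reporter induction is read as the 460/530 nm emission ratio after CCF4-AM loading, normalized to DMSO.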

[12] = TOX21_p53_BLA_p3_viability: Viability Assessment in the Tox21 HCT-116 p53 Agonism Beta-lactamase Assay, Phase 3 (AID 2283593; active means hit-call score of the fitted dose curve at least 0.9, where 1 is the maximum;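 further: cells exposed to compound for 16 h before reading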)
How it was run: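 Cellular ATP was quantified by CellTiter-Glo luminescence, read after 30 min at room temperature. Beforehand, HCT116 cells (4000/well) received compound 5 h post-seeding, 217-fold diluted from DMSO, then incubated 16 h at 37C.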

[13] = biological target: Cellular tumor antigen p53 (Homo sapiens) (UniProt P04637); test: TOX21_p53_BLA_p3_ratio: Tox21 HCT-116 p53 Agonism Beta-lactamase Assay, Ratio, Phase 3 (AID 2283596; active means hit-call score of the fitted dose curve at least 0.9, where 1 is the maximum)
How it was run: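 HCT116 p53-bla cells (4000/well) given compound in DMSO (217-fold dilution) after 5 h, incubated 16 h at 37C. CCF4-AM substrate 2 h at room temperature; 460/530 nm emission ratio, gain fitted against DMSO.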

[14] = TOX21_p53_BLA_p4_viability: Viability Assessment in the Tox21 HCT-116 p53 Agonism Beta-lactamase Assay, Phase 4 (AID 2283597; active means hit-call score of the fitted dose curve at least 0.9, where 1 is the maximum;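 further: hits lower the luminescence signal meaning cytotoxicity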)
How it was run: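 Luminescent ATP readout (CellTiter-Glo, 30 min, room temperature) in the same wells as the p53 bla ratio. HCT116 cells were treated for 16 h at 37C with DMSO-dissolved compounds.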

[15] = biological target: Cellular tumor antigen p53 (Homo sapiens) (UniProt P04637); test: TOX21_p53_BLA_p5_ratio: Tox21 HCT-116 p53 Agonism Beta-lactamase Assay, Ratio, Phase 5 (AID 2283599; active means hit-call score of the fitted dose curve at least 0.9, where 1 is the maximum)
How it was run: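 Beta-lactamase reporter ratio (blue 460 nm over green 530 nm, 405 nm excitation) after 2 h CCF4-AM loading, in HCT-116 cells exposed 16 h at 37 C to compounds pinned at 217-fold dilution. Increases relative to DMSO baseline scored.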

[16] = TOX21_p53_BLA_p5_viability: Viability Assessment in the Tox21 HCT-116 p53 Agonism Beta-lactamase Assay, Phase 5 (AID 2283600; active means hit-call score of the fitted dose curve at least 0.9, where 1 is the maximum)
How it was run: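 Seeded cells (4000/well) settle 5 h before compound addition. Plates then incubate 16 h at 37C, receive FRET substrate for 2 h, and finally CellTiter-Glo, with luminescence measured after a 30 min room-temperature incubation.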

[17] = biological target: Cellular tumor antigen p53 (Homo sapiens) (UniProt P04637); test: TOX21_p53_BLA_p4_ratio: Tox21 HCT-116 p53 Agonism Beta-lactamase Assay, Ratio, Phase 4 (AID 2283601; active means hit-call score of the fitted dose curve at least 0.9, where 1 is the maximum)
How it was run: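 Signal is the blue/green (460nm/530nm) ratio of cleaved versus uncleaved CCF4-AM substrate, read after 2 h substrate loading. Cells were HCT116 carrying the p53-responsive beta-lactamase reporter, dosed 16 h at 37C, 5% CO2; CellTiter-Glo measured in parallel.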

[18] = read-out: Tumor necrosis factor receptor 1 (TNFRSF1A), TNFRSF1A (gene 7132); test: LTEA_HepaRG_TNFRSF1A: Life Technologies and Expression Analysis (LTEA) Assay for Tumor necrosis factor receptor 1 (TNFRSF1A) using HepaRG (AID 2283535); conditions: mRNA level, 48 h; actives raise or lower the signal
How it was run: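 Assay uses 48 h chemical treatment of differentiated HepaRG monolayers, tested in duplicate at eight concentrations from 100 uM downward in 0.5% DMSO. mRNA is normalized to ACTB, GAPDH and POLR2A, with induction or suppression fitted relative to vehicle.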

[19] = ATG_XTT_Cytotoxicity: Cytotoxicity Assessment in the Attagene TRANS-FACTORIAL HepG2 Assay (AID 2283584; active means hit-call score of the fitted dose curve at least 0.9, where 1 is the maximum)
How it was run: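 24 h chemical exposure of reporter-transfected HepG2; XTT signal loss vs DMSO indicates cytotoxicity.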

Measured: AC50

COc1cc(-c2nc(NC(=O)c3cc4cc(C)cc(C)c4n3CC(=O)O)sc2CCC2CCCCC2)c(OC)cc1Cl
active: [1] 6.35 µM | [2] 60.3 µM | [3] 12.1 µM | TIMP1, TIMP1 (gene 7076) 4.26 µM | [4] 6.89 µM | [5] 24.6 µM | [6] 7.32 µM | [7] 7.34 µM | [8] 19.6 µM | [9] 9.05 µM | [10] 1.65 µM | [11] 2.2 µM | [12] 5.1 µM | [13] 7.74 µM | [14] 2.1 µM | [15] 9.04 µM | [16] 3.51 µM | [17] 3.39 µM

C[C@]12C=CC(=O)C=C1CC[C@@H]1[C@@H]2C(=O)C[C@@]2(C)[C@H]1CC[C@]2(O)C(=O)CO
active: [6] 50 µM
not listed: [5] | [13] | [17]
inactive: all other assays above

FC(F)(F)C(F)(F)C(F)(F)C(F)(F)C(F)(F)C(F)(F)CCI
not listed: [10] | [14] | [16] | [17] | [18]
inactive: all other assays above

CC(C)(C)c1cc(O)c(C(C)(C)C)cc1O
active: [1] 90.9 µM | TIMP1, TIMP1 (gene 7076) 50 µM | [4] 78.9 µM | [5] 86.7 µM | [6] 89.2 µM | [7] 91.3 µM | [9] 73.5 µM | [11] 80.1 µM | [13] 71.6 µM | [14] 69 µM | [15] 90.5 µM
inactive: [2] | [3] | [8] | [10] | [12] | [16] | [17]
